Assay outcomes (PubChem BioAssay)
Pf Dd2 inh: qHTS Primary assay for Inhibitors of Plasmodium falciparum Dd2 growth in vitro | 120,000 tested, 4.3% active | P. falciparum Dd2 growth, SYBR Green, 72 h | Potency, µM (top dose mostly 28.9 µM), most hits filed as inhibitors; active means well fitted inhibition curve with a large enough effect; further: nearly all actives have a fitted effect of over 65% in size
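Infected erythrocytes (Dd2, 0.3% parasitemia, 2.5% hematocrit final) are added to compound in RPMI-1640/Albumax II medium, grown 72 h at 37C in low oxygen, then lysed with saponin/Triton-X containing SYBR Green and read by fluorescence.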
Of the large screens only hits and unclear results are named; the others gave an inactive call. The entries come from a sample that favours hits as a whole.

O=C(Cc1cccc(Cl)c1)NCc1c[nH]c2ncccc12	none
Cc1ccc(-c2nc(-c3nnn4c3COC(c3ccccc3Cl)C4)no2)cc1 (stereo not drawn)	none
COc1cccc(CN(Cc2cccnc2)C(=O)C2CNCCO2)c1OC (stereo not drawn)	none
COC(=O)[C@@H]1Cc2ncn(Cc3ccc(OC)cc3)c2CN1C(=O)c1ccc(C#N)cc1	none
Cc1cccc(Nc2c3c(nc4nncn24)CCC3)c1	none
O=C(CN1C(=O)COc2ccc(C(=O)COc3ccccc3F)cc21)NCc1ccco1	none
CCCCNC(=O)C1c2ccccc2C(=O)N(CCOC)C12CCCCC2 (stereo not drawn)	none
COc1ccc(C2Cn3nnc(-c4nc(-c5ccc(F)cc5)no4)c3CO2)cc1 (stereo not drawn)	none
C=CCN1CC2(CCC1=O)CCN(S(=O)(=O)c1ccc(F)cc1)CC2	none
O=C1NC(C(=O)NCCc2ccccc2)Cn2cccc21 (stereo not drawn)	none
COc1ccc2[nH]c(C(=O)N3CCCN(S(=O)(=O)c4ccccc4)CCC(=O)NCC3)cc2c1	Pf Dd2 inh 12.6µM
Cc1ccc(C)c(NC(=O)C2CCN(C(=O)c3ncn4c3COC(c3ccc(F)cc3)C4)CC2)c1 (stereo not drawn)	none
Cn1nccc1C(=O)N1CCCCCCNC(=O)[C@@H]2C[C@@H](c3nc(Cc4ccccc4)no3)C[C@@H]21	none
COc1cccc([S+](=O)([O-])N2CCCC3(CC(c4ccccn4)=NO3)C2)c1 (stereo not drawn)	none
COc1cccc(C2=C(C(C)=O)Sc3nnc(C4CCCCC4)n3N2C(C)=O)c1	Pf Dd2 inh 1.3µM
CCNC(=O)CCc1c(C)nn(-c2cccc(C)c2)c1Oc1ccccc1	none
CCC(=O)N1Cc2ccccc2CC2(CCCN(Cc3ccncc3)C2)C1 (stereo not drawn)	none
CC(=O)N1CCC(NC2(Cc3cc(CN(C)C)on3)COC2)CC1	none
Cc1nc(-c2ccccc2OC2CN(C(=O)c3cnn(C)c3)C2)no1	none
O=C(CC1CCCCC1)N1CCC(c2n[nH]c(=O)n2-c2ccccc2)CC1	none
Cc1ccc(Nc2c3c(nc4nncn24)CCC3)cc1	none
COCCCNC(=O)c1ccc(N2CC3CC(C2)[C@H]2CCCC(=O)N2C3)nc1 (stereo partly drawn)	none
COc1ccc(-c2cc(N3CCCC(NC(=O)Cc4ccc(F)cc4)C3)n[nH]2)cc1 (stereo not drawn)	none
O=C(CN1CCSc2ccccc21)N1CCN(c2cccc(Cl)c2)CC1	none
COc1ccc(CN2C(=O)CO[C@H](c3ccc(NC(=O)Cc4ccccc4)cc3)[C@H]2CO)cc1	none
CN(Cc1ccccc1)Cc1cn(C[C@H]2CC3CCN2C[C@@H]3C(=O)NCc2ccc(F)cc2)nn1 (stereo partly drawn)	Pf Dd2 inh 10µM
CCC(=O)N1CCc2c(C(=O)NCc3cc(C)ccc3C)cccc21	Pf Dd2 inh 11µM
CN1CCC2(CC1)Cc1ccccc1CN([S+](C)(=O)[O-])C2	none
COCCN1C(=O)CS(=O)(=O)C12CCN(C(=O)Cc1ccccc1C)CC2	none
NCCCC(=O)N1CCCC2(Cc3ccccc3CN2C(=O)c2ccccc2)C1 (stereo not drawn)	none
Cn1cccc1CN1CCCN(S(=O)(=O)c2ccccc2)CCC(=O)NCC1	none
CNC(=O)CCn1ncc2cc(OC3CCc4cccc(-c5ccnc(C)c5)c43)ccc21 (stereo not drawn)	none
CC(c1ccc(-c2ccc(N(C)C)nn2)cc1)N(C)C (stereo not drawn)	none
COc1ccccc1CN1CC2(C1)C(=O)N(CCCN1CCCC1=O)C(=O)[C@@H]1C[C@@H](O)CN12	none
N#Cc1cccc(C(=O)N2CCNc3cnc(Nc4cccc(F)c4)nc3C2)c1	none
Cc1ccc(C(=O)N2CCCCCCNC(=O)[C@@H]3C[C@@H](c4nc(Cc5ccccc5)no4)C[C@@H]32)cn1	none
C[S+](=O)([O-])N1Cc2ccccc2CC2(CCCCN2Cc2ccccc2)C1 (stereo not drawn)	none
CCNC(=O)[C@@H]1C[C@H](N)CN1S(=O)(=O)c1cc(C)cc(C)c1	none
O=C(NCC1Cn2cccc2CN1Cc1ccccc1)c1cncc(Br)c1 (stereo not drawn)	Pf Dd2 inh 10µM
O=C(CN1C(=O)NC2(CCS(=O)(=O)CC2)C1=O)Nc1cc(F)cc(F)c1	none
O=C(CCc1nc2ccccc2s1)N1CCC(c2noc(-c3ccccc3)n2)C1 (stereo not drawn)	none
O=C(NC1CCN(c2cc(-c3cccs3)[nH]n2)C1)c1cccc(OC(F)(F)F)c1 (stereo not drawn)	none
Cc1ccccc1NC(=O)C1=NO[C@@H]2CN(CCc3ccccc3)C[C@H]12	none
CC(C)NC(=O)N1CCC2(CC1)C(=O)NCN2C(=O)Cc1ccc(O)cc1	none
Cc1ccc(-c2ncc(C(=O)O)c(-c3ccncc3)n2)cc1	none
CCc1nn(-c2ccc(OC)cc2)c(Oc2ccccc2F)c1CCC(=O)NC(C)C	Pf Dd2 inh 7.94µM
CC(C)CCN(C)C1CCCc2ccccc21 (stereo not drawn)	none
O=C1CN(C(=O)CCC(=O)N2CCC3(CCCCO3)CC2)c2ccccc2N1	none
COC(=O)[C@@H]1Cc2ncn(Cc3ccc(OC)cc3)c2CN1C(=O)c1ccc(F)cc1	none
COc1cc2c(cc1OCc1ccccc1)N([S+](=O)([O-])c1ccc3c(c1)CCO3)CC21CCN(C)CC1	Pf Dd2 inh 3.5µM
Cn1cccc1C(=O)N1CCCC(n2cc(-c3nc(C4CC4)no3)nn2)C1 (stereo not drawn)	none
O=C(CC1CCN(C(=O)NC2CCCCC2)C1)NCc1ccccc1 (stereo not drawn)	none
CCC(c1cccs1)N1C(=O)[C@H]2CN(S(=O)(=O)c3ccc(C(C)C)cc3)C[C@H]2C1=O (stereo partly drawn)	none
Cc1ccc(-n2ncc(C(=O)NCc3ccc4c(c3)OCO4)c2C2CCN(C(=O)OC(C)(C)C)CC2)cc1C	none
COc1ccc(C(=O)N2C[C@@H]3C[C@H](C2)c2ccc(-c4ccc5ccccc5c4)c(=O)n2C3)cc1	none
Cc1cc(C)n(Cc2ccc(C(=O)NCC3Cn4cccc4CN3Cc3ccccc3)o2)n1 (stereo not drawn)	Pf Dd2 inh 5.01µM
Fc1ccc(Nc2nc(-c3ccc(F)cc3)c3c(n2)-c2ccccc2OC3)cc1	none
COC(=O)[C@@H]1Cc2ncn(Cc3ccc(OC)cc3)c2CN1Cc1cccc(C#N)c1	Pf Dd2 inh 13µM
COc1cc(Cl)c(C)cc1NC(=O)Cn1cc(S(=O)(=O)N2CCN(c3ccccc3F)CC2)c2ccccc2c1=O	Pf Dd2 inh 11µM
c1cncc(Nc2cc3c(cn2)CN(CC2CCOCC2)CCN3)c1	none
COc1ccc(CCC(=O)N2CCC(Cc3nc(-c4ccc(F)cc4)no3)CC2)cc1	none
CC(C)c1noc(-c2cccn3c(CNC(=O)c4c(F)cccc4F)nnc23)n1	none
CCCCC1CCC(C(=O)N2CC(=O)Nc3ccc(Br)cc3C2c2ccc(F)cc2)CC1 (stereo not drawn)	Pf Dd2 inh 10µM
Cc1nncn1C1CCN(S(=O)(=O)c2ccc(C(C)C)cc2)CC1	none
CC1=C[C@@H](CNC(=O)c2cccnc2)[C@H](C(C)C)C[C@H]1CC(=O)N1CCCC1	none
CCn1ccc(C(=O)NCC2Cn3cccc3CN2Cc2ccccc2)n1 (stereo not drawn)	Pf Dd2 inh 14.1µM
COCc1cc(C[C@@H]2CC[C@H](O)[C@@H](CN(C(=O)Nc3ccccc3)C(=O)Nc3ccccc3)O2)no1	none
CNC(=O)[C@@H](c1ccccc1)N1CCC[C@H]1C(=O)NCCc1c[nH]c2ccccc12	none
